This passage reports z-score results from PubChem BioAssay.

SMILES strings stand for the structures. A number with no mark means an inactive call.

The nature of one experiment: osmotic lysis modulators in infected erythrocytes, primary screen, PSAC antagonist project, cell-based, P. falciparum Indochina, OD700, 3 h (AID 1156). The following applies: higher = more signal, called active from +8 up or from −8 down.
As for `CCCCCCCCCCC(O)C1C=CC2C(=O)NC(=O)C2N1Nc1ccc(Cl)cc1Cl` (centres undefined), the z-score was -1.75. As to `C=CC1c2cc(O)c(OC)cc2CCN1Cc1cccc(OC(F)(F)F)c1` (centres undefined), the z-score was 0.2. As for `CC(C)[Si](C#C[Si](C(C)C)(C(C)C)C(C)C)(O[C@H](C)c1cn(Cc2ccccc2)nn1)C(C)C`, the z-score is -0.915. On to `O=C1O[C@H](c2ccccc2)[C@H](c2ccccc2)N2[C@H]1[C@@H](C(=O)NC[C@H](O)c1ccccc1)[C@]1(C(=O)Nc3ccc(C#CC4=CCCCC4)cc31)[C@H]2c1ccccc1OCCO`, for which the z-score was -0.932. Turning to `COc1ccc(-c2cc3c(c(Cc4ccccc4)n2)[Si](C(C)C)(C(C)C)OC3)cn1`, the z-score is -0.709. For the molecule `C=CCC(OC(C)=O)[C@@H]1[C@@H](N(Cc2ccc(-c3cccc(C(F)(F)F)c3)o2)C(=O)Cc2ccc(OC)cc2)c2cc(OCCCO)ccc2N1C(=O)c1ccc2ccccc2c1` (some centres undefined), the z-score was 2.68. Consider `CCC(CC)C(O)C1C=CC2C(=O)N(c3ccccc3)C(=O)C2N1Nc1ccccc1` (centres undefined), for which the z-score is 0.301. With `CN1C(=O)C2C=CC(C(O)c3c(F)cccc3Cl)N(NC(=O)OC(C)(C)C)C2C1=O` (centres undefined), the z-score is -0.46.

Regarding `C=C[C@H](C)[C@@H](OC(=O)Nc1ccc(SC)cc1)c1ccc(O)c2ccccc12`, the z-score is 2.51. For the molecule `COc1ccccc1CN1C(=O)c2ccccc2[C@@H](C(=O)NCc2ccccc2)[C@@H]1c1ccc(CO)cc1`, the z-score is 0.708.

As to `O=C1OCC=C[C@H]2OC34C=CCN(Cn5nnc6ccccc65)C(=O)[C@H]3N(CCCCCO)C(=O)[C@@H]4[C@@H]12` (some centres undefined), the z-score is 1.11. Turning to `Cc1ccc(S[C@]2(C(=O)NCC(C)C)CC(=O)N(Cc3cc(C(F)(F)F)cc(C(F)(F)F)c3)[C@@H]2c2ccc(CO)cc2)cc1`, the z-score is 0.664. In the case of `CS(=O)(=O)CCOC(=O)C1=CC(CCCO)=CC(C2CC2)N(Cc2cc3c(cc2Br)OCO3)C=C1C(=O)OCCS(C)(=O)=O` (centres undefined), the z-score is 0.106. For the molecule `C=CCOC(=O)[C@H]1[C@@H]2C(=O)O[C@@H](c3ccccc3)[C@@H](c3ccccc3)N2[C@@H](c2ccc(OCCOC(=O)[C@H]3C[C@H]4C(=O)N[C@@H](CCCCN(C)C)C(=O)N4[C@H]3c3cccc(OCCO)c3)cc2)[C@]12C(=O)Nc1ccc(I)cc12`, the z-score was -0.0437. On the same count and under the same terms, then `COc1ccc([Si](C)(C)[C@H]2[C@H](CC(=O)N3CCC[C@H]3CO)O[C@@]3(C(=O)N(Cc4cccc(N5CCOC5=O)c4)c4ccccc43)[C@@H]2C)cc1`, with 0.618. Regarding `O=C1OCCC=C[C@H]2OC34C=CCN(c5ccc(Cl)cc5)C(=O)[C@H]3N(CCCO)C(=O)[C@@H]4C12` (some centres undefined), the z-score is 0.319. Turning to `COc1ccc(C(O)C2C=CC3C(=O)N(C)C(=O)C3N2N(c2ccccc2)c2ccccc2)c2ccccc12` (centres undefined), the z-score was 0.39. For the molecule `COCC(=C=CC[C@H](O)c1cccc(OCCO)c1)CCO`, the z-score is 0.104. The same measure, in the same setting: the result for `CC[C@@H]1C=C(C(=O)O)[C@H](c2ccc(C)cc2)N1S(=O)(=O)c1ccc(C)cc1` reads -0.245; that for `O=C1NC(=O)C2C1C=CC(C(O)C1CC=CCC1)N2Nc1ccccn1` (centres undefined), 0.0677; that for `COc1ccc(C(=O)Nc2cccc(CN3C(=O)[C@]4(O[C@H](CCn5cc(CCO)nn5)[C@@H]([Si](C)(C)c5ccc(OC)cc5)[C@@H]4C)c4ccccc43)c2)cc1`, 0.155.

On to `CS(=O)(=O)CCOC(=O)C1=CC(CCCO)=CC(c2ccc(CN3CCCC3)cc2)N(Cc2cccc(OC(F)(F)F)c2)C=C1C(=O)OCCS(C)(=O)=O` (centres undefined), for which the z-score is 0.128.

Consider `COC(=O)c1c2oc(c1C(=O)OC)C(=O)N[C@@H](C(C)C)Cn1cc(nn1)C1(CCCCC1)NC(=O)N[C@H](CO)CC2`, for which the z-score is 0.144. The same measure, in the same setting: the result for `O=C1O[C@@H](c2ccccc2)[C@@H](c2ccccc2)N2[C@@H](c3ccc(OCCO)cc3)[C@]3(C(=O)Nc4ccc(C#CCCO)cc43)[C@@H](C(=O)NC[C@H](O)c3ccccc3)[C@H]12` reads 1.53. On to `CC(c1ccccc1)C(O)C1C=CC2C(=O)N(c3ccccc3)C(=O)C2N1Nc1ccccc1` (centres undefined), for which the z-score was 2.47. In the case of `CC1CC/C=C\[C@H]2OC34C=CCN(Cc5ccccc5)C(=O)[C@H]3N(C(C)CO)C(=O)[C@@H]4C2C(=O)O1` (some centres undefined), the z-score was 1.8.

A short description of another experiment: PSAC antagonists in infected red cells, primary screen, cell-based, P. falciparum Indochina, OD700, 18 h (AID 1157). The following applies: P. falciparum Indochina infected erythrocytes, osmotic lysis OD700, 18 h; higher = more signal, called active from +8 up or from −8 down.
On to `COc1ccc([Si](C)(C)[C@@H]2[C@@H](CCO)O[C@]3(C(=O)N(Cc4cccc(N5CCOC5=O)c4)c4ccccc43)[C@H]2C)cc1`, for which the z-score was 3.29. The same measure, in the same setting: then `CCOC(=O)C1=CC[C@H]2C(=O)N(c3ccccc3)C(=O)[C@@H]12`, with 0.339; and `CCOC(=O)C[C@H]1[C@H](OC(=O)c2ccc(C(=O)c3ccccc3)cc2)[C@@H](NC(=O)Cc2ccc(OC)cc2)c2cc(OCCCO)ccc2N1C(=O)c1ccc2ccccc2n1`, with 0.604; and `COC(=O)[C@@]1(Cc2ccc(F)cc2)[C@H]2c3cc(C(=O)N(C)C)n(Cc4cc(C)n(C)n4)c3C[C@H]2CN1C(=O)c1ccccc1`, with 0.495. For `CCCC[C@@H]1C[C@H]1[C@@H](NC(=O)c1cccnc1)c1ccc(Cl)cc1`, the z-score was 1.03. `[N-]=[N+]=Nc1ccccc1C[C@@]1(C(=O)N2CCCCC2)N=C(c2ccc(OCCCO)cc2)O[C@@H]1c1ccccc1N=[N+]=[N-]`: the z-score was 3.95. With `C=CCC(OC(C)=O)[C@@H]1[C@@H](N(Cc2ccc(-c3cccc(C(F)(F)F)c3)o2)C(=O)c2cccc3ccccc23)c2cc(OCCCO)ccc2N1C(=O)Cc1ccc2ccccc2c1` (some centres undefined), the z-score is -0.449. Consider `CCCCN1CC=CC23O[C@@H]4C=CCOC(=O)[C@@H]4[C@H]2C(=O)N(CCCCCCO)[C@@H]3C1=O` (some centres undefined), for which the z-score was 0.405. Turning to `O=C1C2C=CC(C(O)C=Cc3ccc([N+](=O)[O-])cc3)N(n3cnnc3)C2C(=O)N1Cc1ccccc1` (centres undefined), the z-score is 0.83. Same read-out and setting: then `O=C1[C@H]2C=C(Br)[C@H](C[C@@H]2OCCCCCCO)[C@@]12CO2`, with 0.501; and `CCCCCCCCCCC(O)C1C=CC2C(=O)NC(=O)C2N1Nc1ccc(Cl)cc1Cl` (centres undefined), with 1.78. Same read-out and setting: the result for `C=CC1c2cc(O)c(OC)cc2CCN1Cc1cccc(OC(F)(F)F)c1` (centres undefined) reads 0.451; that for `CC(C)[Si](C#C[Si](C(C)C)(C(C)C)C(C)C)(O[C@H](C)c1cn(Cc2ccccc2)nn1)C(C)C`, 0.0635. `O=C1O[C@H](c2ccccc2)[C@H](c2ccccc2)N2[C@H]1[C@@H](C(=O)NC[C@H](O)c1ccccc1)[C@]1(C(=O)Nc3ccc(C#CC4=CCCCC4)cc31)[C@H]2c1ccccc1OCCO`: the z-score was 2.06. On the same count and under the same terms, then `COc1ccc(-c2cc3c(c(Cc4ccccc4)n2)[Si](C(C)C)(C(C)C)OC3)cn1`, with 0.408; and `C=CCC(OC(C)=O)[C@@H]1[C@@H](N(Cc2ccc(-c3cccc(C(F)(F)F)c3)o2)C(=O)Cc2ccc(OC)cc2)c2cc(OCCCO)ccc2N1C(=O)c1ccc2ccccc2c1` (some centres undefined), with 0.898; and `CCC(CC)C(O)C1C=CC2C(=O)N(c3ccccc3)C(=O)C2N1Nc1ccccc1` (centres undefined), with 0.95. As to `CN1C(=O)C2C=CC(C(O)c3c(F)cccc3Cl)N(NC(=O)OC(C)(C)C)C2C1=O` (centres undefined), the z-score is 0.58. For `C=C[C@H](C)[C@@H](OC(=O)Nc1ccc(SC)cc1)c1ccc(O)c2ccccc12`, the z-score is 1.31. `COc1ccccc1CN1C(=O)c2ccccc2[C@@H](C(=O)NCc2ccccc2)[C@@H]1c1ccc(CO)cc1`: the z-score is 0.205. On to `O=C1OCC=C[C@H]2OC34C=CCN(Cn5nnc6ccccc65)C(=O)[C@H]3N(CCCCCO)C(=O)[C@@H]4[C@@H]12` (some centres undefined), for which the z-score is 0.383. Consider `Cc1ccc(S[C@]2(C(=O)NCC(C)C)CC(=O)N(Cc3cc(C(F)(F)F)cc(C(F)(F)F)c3)[C@@H]2c2ccc(CO)cc2)cc1`, for which the z-score was 0.13. Take `CS(=O)(=O)CCOC(=O)C1=CC(CCCO)=CC(C2CC2)N(Cc2cc3c(cc2Br)OCO3)C=C1C(=O)OCCS(C)(=O)=O` (centres undefined): the z-score is 0.504. Regarding `C=CCOC(=O)[C@H]1[C@@H]2C(=O)O[C@@H](c3ccccc3)[C@@H](c3ccccc3)N2[C@@H](c2ccc(OCCOC(=O)[C@H]3C[C@H]4C(=O)N[C@@H](CCCCN(C)C)C(=O)N4[C@H]3c3cccc(OCCO)c3)cc2)[C@]12C(=O)Nc1ccc(I)cc12`, the z-score is 0.375. For `COc1ccc([Si](C)(C)[C@H]2[C@H](CC(=O)N3CCC[C@H]3CO)O[C@@]3(C(=O)N(Cc4cccc(N5CCOC5=O)c4)c4ccccc43)[C@@H]2C)cc1`, the z-score is 0.722. With `O=C1OCCC=C[C@H]2OC34C=CCN(c5ccc(Cl)cc5)C(=O)[C@H]3N(CCCO)C(=O)[C@@H]4C12` (some centres undefined), the z-score was -0.652. Still for that read-out and setting: the result for `COc1ccc(C(O)C2C=CC3C(=O)N(C)C(=O)C3N2N(c2ccccc2)c2ccccc2)c2ccccc12` (centres undefined) reads 1.32.

Regarding `COCC(=C=CC[C@H](O)c1cccc(OCCO)c1)CCO`, the z-score was 0.0864. For `CC[C@@H]1C=C(C(=O)O)[C@H](c2ccc(C)cc2)N1S(=O)(=O)c1ccc(C)cc1`, the z-score is 0.856. For the molecule `O=C1NC(=O)C2C1C=CC(C(O)C1CC=CCC1)N2Nc1ccccn1` (centres undefined), the z-score was 0.288. Take `COc1ccc(C(=O)Nc2cccc(CN3C(=O)[C@]4(O[C@H](CCn5cc(CCO)nn5)[C@@H]([Si](C)(C)c5ccc(OC)cc5)[C@@H]4C)c4ccccc43)c2)cc1`: the z-score was 1.7. On to `CS(=O)(=O)CCOC(=O)C1=CC(CCCO)=CC(c2ccc(CN3CCCC3)cc2)N(Cc2cccc(OC(F)(F)F)c2)C=C1C(=O)OCCS(C)(=O)=O` (centres undefined), for which the z-score is 0.577. On the same count and under the same terms, the result for `COC(=O)c1c2oc(c1C(=O)OC)C(=O)N[C@@H](C(C)C)Cn1cc(nn1)C1(CCCCC1)NC(=O)N[C@H](CO)CC2` reads 0.36.
